# High-throughput results: PubChem, National Center for Advancing Translational Sciences (NCATS)
# HPGD inh – blocks human HPGD enzyme activity. hit rate 4.3% among 150,000. AID 894. Potency, µM, inactives show top-dose activity change, negative = inhibition, hits mostly inhibitors. P15428. purified HPGD, NADH fluorescence kinetic, PGE2 substrate; further: potency means the concentration at half of the fitted maximal effect
#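 20 nM HPGD preincubated 15 min at room temperature with compound in 50 mM Tris-HCl pH 8, 0.01% Tween 20. Started with 1 mM NAD+ and 30 uM prostaglandin E2; NADH fluorescence (360/450 nm) read 5 times over 30-s intervals, last minus first.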
# IMPase inh – IMPase inhibition in cells. P97697. 120,000 tested, under 10 active. inhibition (IP1 accumulation), % at 46.1 µM. CHO-M1 cells, IP1 accumulation, HTRF TR-FRET ratio; active means well fitted curve in the direction sought with a large enough effect in the signal ratio, not every such curve was filed as active; inconclusive means small, poorly fitted or top-dose-only effect, or a change in a side signal; inactive means no such curve, though single readings can be large or run the other way; the % refers to the signal ratio;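 further: cells stimulated with carbachol in lithium chloride buffer; plate controls were DMSO basal wells for no effect and reference inhibitor wells for full effect; higher means more IMPase inhibition seen as more IP1 and lower FRET ratio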
#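 CHO-M1, 2000 cells/well, cultured 16–30 h; cpd up to 46 uM; carbachol (50 uM solution, stimulation buffer w/ 50 mM LiCl, pH 7.4), 30 min 37C; IP-One TR-FRET, 10 min RT; Ex 320/Em 665, 620; Hill-fit AC50.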
# IMPase Li cell – IMPase inhibition in cells with lithium potentiation; CHO-M1 cells, IP1 TR-FRET (IP-One), carbachol + lithium; Potency, µM (titrated, usually from 59.4 µM), for the others: top-dose activity, negative = IMPase inhibition, actives largely listed as inhibitors; hit rate 0.35% among 210,000; AID 1457; active means well fitted curve in the direction sought with a large enough effect; inconclusive means small, poorly fitted or top-dose-only effect, or another doubt; inactive means no such curve, though single readings can be large; an effect the other way counts as inactive or inconclusive;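 further: IP1 builds up when IMPase is blocked and the TR-FRET signal falls; potency means the concentration at half of the fitted maximal effect; plate controls were basal vehicle for no effect and high inhibitor control for full effect; nearly all actives have a fitted effect of over 50% in size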
#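 IP1 accumulation measured by competitive TR-FRET in lysed CHO-M1 cells after 30 min compound exposure at 37C, with a small lithium addition to potentiate weak responses. Hill-equation AC50 from ratio and donor-channel data.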
# PNC inhibitor – inhibitors of perinucleolar compartment assembly | PC3M PTB-GFP, PNC prevalence imaging, 16 h; active compounds read low | hit rate 3.1% among 140,000 | AID 2417 | activity change (PNC), negative = inhibition, % at 10 µM;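 active means readout at or below -70, meaning at least 70% loss of cells showing the perinucleolar compartment, a nuclear body marking cancer cells; inconclusive means readout between -30 and a set limit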;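 further: plate controls were DMSO wells for no effect and camptothecin positive control wells for full effect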
#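 Compounds are pinned in duplicate onto adhered PC3M cells stably expressing GFP-tagged PTB and incubated 16 h at 37 C. Cells are then fixed, nuclei stained with Hoechst, and PNC-positive cells counted.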
# ALOX12 inhib – 12-hLO (ALOX12) enzyme inhibition | hit rate 0.12% among 150,000 | Potency, µM (series often up to 57.1 µM), for inactives: at the highest dose activity change, negative = inhibition, hits mostly inhibitors | purified 12-hLO, xylenol orange hydroperoxide absorbance | P18054 | AID 1452; active means well fitted curve in the direction sought with a large enough effect; inconclusive means small, poorly fitted or top-dose-only effect, or another doubt; inactive means no such curve, though single readings can be large; an effect the other way counts as inactive or inconclusive; further: potency means the concentration at half of the fitted maximal effect; nearly all actives have a fitted effect of over 55% in size
#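 Purified human 12hLO (150 nM final) was preincubated with compounds for 15 min at room temperature in 25 mM Hepes pH 7.0, 0.01% Triton X-100, then reacted with 40 uM arachidonic acid for 30 min. Hydroperoxide was detected with ferrous iron/xylenol orange.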
# ALDH1A1 inh – inhibitors of human aldehyde dehydrogenase 1A1 | Purified ALDH1A1, NADH fluorescence, propionaldehyde substrate | Potency, µM (highest dose often 75.3 µM), without a hit: at the top dose activity, negative = inhibition, actives largely listed as inhibitors | hit rate 7.3% among 220,000 | AID 1030;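 further: potency means the concentration at half of the fitted maximal effect; plate controls were no enzyme wells and a reference inhibitor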
# Target sequence (P00352 whole entry, looked up): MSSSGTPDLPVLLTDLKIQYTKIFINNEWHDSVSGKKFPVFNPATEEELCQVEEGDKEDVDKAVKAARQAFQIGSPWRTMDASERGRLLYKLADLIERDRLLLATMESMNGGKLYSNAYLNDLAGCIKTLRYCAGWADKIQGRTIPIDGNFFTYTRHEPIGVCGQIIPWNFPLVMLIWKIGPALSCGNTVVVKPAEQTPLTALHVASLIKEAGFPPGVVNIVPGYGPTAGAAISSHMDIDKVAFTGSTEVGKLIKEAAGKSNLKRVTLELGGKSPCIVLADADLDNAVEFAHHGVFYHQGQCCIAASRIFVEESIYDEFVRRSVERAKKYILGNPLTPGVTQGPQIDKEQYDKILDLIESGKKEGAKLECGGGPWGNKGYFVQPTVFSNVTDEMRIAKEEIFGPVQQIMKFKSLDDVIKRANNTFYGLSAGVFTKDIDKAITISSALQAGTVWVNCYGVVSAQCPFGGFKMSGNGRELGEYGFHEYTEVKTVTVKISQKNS
# * hit, by the source's call; ? = inconclusive; nt = no result given; [ ] = dose if it differs, or a comment. Compounds with a hit are over-represented: about 11% of the library has one in this group of screens. Unless noted, the call rests on the fitted dose curve; in most records, active means well fitted inhibition curve with a large enough effect (not every such curve was filed as active); inconclusive means small, poorly fitted or top-dose-only effect, or another doubt; inactive means no such curve, though single readings can be large or run the other way. Unless noted, on the % scale 0 is the no-effect control and ±100 the full control effect.
SMILES,HPGD inh,IMPase inh,IMPase Li cell,PNC inhibitor,ALOX12 inhib,ALDH1A1 inh
CCOc1cc(/C=C2/SC(=S)N(CC3CCCO3)C2=O)ccc1O (stereo unspecified),nt,nt,13%,nt,nt,0.45µM*
O=c1[nH][nH]c2c(N=Cc3ccccc3O)ccc(F)c12,nt,nt,nt,nt,nt,8.9µM*
C1CCC(n2nnnc2CN2CCN(C3CCCC3)CC2)CC1,-10%,2,-1%[38.3 µM],14,-6%,-5%
COC(=O)c1cccc(-n2nnnc2SCC(=O)Nc2cc(C)on2)c1,nt,9,nt,51,-2%,11µM*
Cc1cc(C(=O)Nc2sc(C)c(C)c2C#N)no1,-4%,4,25%[38.3 µM],?,-8%,13µM*
CCCN1CCC(=NNC(=O)CSc2cc(C)c(Br)cc2C)CC1,14µM*,4,-14%,-22,1%,?
COc1ccc(-c2cc(-c3cc(C)ccc3O)[nH]n2)cc1,nt,nt,12%,nt,nt,1%
COc1ccccc1OCCn1cc(/C=C(\C#N)C(=O)NCc2ccco2)c2ccccc21,-6%,nt,6%,-2,-1%,?
CCCn1c(=O)sc2cc(NC(=O)COc3ccc(Cl)cc3)ccc21,nt,-17,nt,nt,nt,nt
Brc1ccc(N/N=C(/N=Nc2nn[nH]n2)c2ccccc2)cc1,nt,nt,-1%,nt,nt,14µM*
CCCN1C(=O)/C(=C/c2ccncc2)SC1=S,-13%,nt,9%,?,-1%,10µM*
O=C(NCc1ccccc1)C1CCN(S(=O)(=O)c2cc([N+](=O)[O-])ccc2Cl)CC1,-10%,nt,6%,-12,-2%,25µM*
Cc1cc(N2CCN(C(=O)c3ccco3)CC2)nc(-c2ccccc2)n1,-21%,5,20%[38.3 µM],?,-6%,6.3µM*
O=C1S/C(=C/c2ccc(N3CCOCC3)o2)C(=O)N1Cc1ccc(F)cc1,-8%,5,-17%[38.3 µM],36,?,2.2µM*
O=C(c1cc2ccccc2c(=O)o1)N1CCCCCC1,18µM*,nt,6%,3,15%,?
CS(=O)(=O)c1ccc(/C=N\NC(N)=S)cc1,-11%,nt,1%,nt,0%[11.4 µM],?
O=C(NCc1ccc2c(c1)OCO2)C1COc2ccccc2O1 (stereo unspecified),4.5µM*,-6,-3%,-2,-4%,0%
COC(=O)c1ccc(C(NC(=O)OCc2ccccc2)/C(=C/[C@@H](C)C(=O)Nc2ccc(OC)cc2)c2cccnc2)cc1 (stereo partly specified),-16%,nt,-3%,nt,1%,-3%
Cc1ccc(S(=O)(=O)N[C@H]2COC(=O)[C@H](C)COC(=O)C/C=C\[C@H]2C)cc1,nt,nt,nt,nt,nt,11%[13.5 µM]
Cc1cc(C(=O)NCc2cccs2)cs1,28µM*,-9,11%[38.3 µM],-8,4%,2%
CCOc1ccc(C(=O)OCc2nnc(-c3cccs3)o2)cc1OC,25µM*,14,-7%[38.3 µM],?,-7%,1%
O=C(CSc1ccc2nnc(-c3ccc(Cl)cc3)n2n1)N1CCc2ccccc21,14µM*,-1,34%[38.3 µM],?,-6%,?
COc1ccc(CCn2c3c(c(=O)[nH]c2=O)C(NC(=O)c2ccccc2OC)(C(F)(F)F)C(=O)N3)cc1OC (stereo unspecified),nt,-2,nt,nt,nt,nt
CCN(CC)CCNc1nc2c(c(=O)[nH]c(=O)n2C)n1CC(O)COc1ccc(Cl)cc1Cl (stereo unspecified),-20%,2,-12%[38.3 µM],-84*,0%,-1%
CCNc1c(NC(=O)c2ccccc2OCC)c(=O)oc2ccccc12,nt,8,nt,nt,nt,nt
O=[N+]([O-])c1ccc(CCO)cc1,-5%,nt,22%,nt,1%,-5%
COCC(=O)N1CCN(c2cccc(Cl)c2)CC1,nt,nt,7%,nt,nt,11%
CC(=O)SC1CC2=CC(=O)CC[C@@]2(C)C2CC[C@@]3(C)[C@@H](CC[C@@]34CCC(=O)O4)C12 (stereo partly specified),-3%,nt,5%,nt,-1%,3%
Cn1c(SCC(=O)N2CCN(S(=O)(=O)c3ccccc3)CC2)nc2ccccc21,-4%,6,13%[38.3 µM],20,-5%,-3%
